Bioassay records from PubChem.
The list is not random: actives were taken first. Their share in the collection is about 1.7%.
Mtb hypoxia inh: PubChem AID 1159583 | M. tuberculosis hypoxia-regulated fluorescent reporter, fluorescence | 300,000 compounds, 0.1% hits | fluorescence inhibition, % (concentration not given with the values); in the data active means fluorescence inhibition mostly above about 23%, no sharp cut-off; inactive means mostly below about 17%
RN4220 kill: growth inhibition of S. aureus RN4220, primary screen, OD600. 16 h. inhibition, % (concentration not given with the values). 330,000 compounds, 0.33% hits. AID 1259311, 2017; in the data active means inhibition above about 85%
CCHF vOTU inh: CCHFV vOTU protease inhibitors, primary screen, biochemical, Pep-AMC substrate, fluorescence | 370,000 compounds, 0.55% hits | AID 651958, 2012 | inhibition, % at 11.5 µM; in the data active means inhibition above about 30%
BH1578 lux ind: inducers of Vibrio cholerae quorum light production without autoinducers, primary screen, BH1578 luxS cqsA deficient, single point; V. cholerae BH1578 lux reporter, luminescence, 6 h; activation, % at 18.7 µM; 350,000 compounds, 0.16% hits; in the data active means activation mostly above about 9.7%, no sharp cut-off; inconclusive means no clear call, values can overlap the other calls; inactive means mostly below about 3.7%
PfHsp40 yeast: rescue of yeast from PfHsp40 toxicity, primary screen, S. cerevisiae, ATP luminescence | S. cerevisiae expressing PfHsp40, growth rescue | growth rescue, % at 12.5 µM | 340,000 compounds, 0.68% hits; in the data active means growth rescue above about 28%, passing the limit was not always enough; inconclusive means no clear call, values can overlap the other calls;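 further: yeast W303a lacking pdr1 and pdr3 grown in galactose medium; growth measured after three days at 30 °C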
ugtP null kill: growth inhibition of ugtP-null S. aureus, primary screen, RN4220 ugtP deletion, OD600. 330,000 compounds, 0.54% hits. 16 h. growth inhibition, % (concentration not given with the values); in the data active means growth inhibition above about 68%
Numbers stand for hits; i = inactive; ? = inconclusive; nt = no result shown; + = active, no number; ! = a repeat was not active.

SMILES	Mtb hypoxia inh	RN4220 kill	CCHF vOTU inh	BH1578 lux ind	PfHsp40 yeast	ugtP null kill
CC12CCC(O)CC1=CCC1C2CCC2(C)C(c3ccn[nH]3)CCC12 (stereo not given)	i	i	i	i	i	97.6
Cc1cc(Nc2ncc(Cl)cc2Cl)n(-c2ccccc2C)n1	i	i	i	i	i	i
Oc1cccc(C=NN=Cc2cccc(O)c2O)c1O	i	i	nt	nt	nt	i
Cc1nnc(SCC(=O)NCc2cccs2)n1-c1ccccc1	i	i	i	i	i	i
O=C(NN=Cc1[nH]c2ccccc2c1Cl)c1cccc(Br)c1	i	i	nt	nt	nt	i
c1ccc(-c2noc(-c3ccccc3-c3ccccc3)n2)cc1	nt	i	i	i	i	95
C=CC[C@@H](CC(=O)N[C@@H](CO)Cc1ccccc1)C(=O)N[C@H](COC(=O)[C@H](CC=C)CC(=O)OC(C)(C)C)Cc1c[nH]c2ccccc12	nt	nt	i	i	i	nt
CCOC(=O)c1ccc(NC(=O)CC2C(=O)OCCN2CC)cc1 (stereo not given)	i	i	i	i	219	i
C(=C\c1nc(N2CCCC2)c2ccccc2n1)/c1ccccc1	45	i	i	i	i	i
COc1ccc(OC)c(S(=O)(=O)Nc2cccc3c(O)cccc23)c1	i	i	i	i	nt	i
CCCNC(=O)c1ccc2c(=O)c(O)c(-c3cccc(Br)c3)[nH]c2c1	i	i	i	i	182	i
COc1ccc2c(c1)c1nnc(SC)nc1n2C	i	i	i	nt	59	i
COc1ccc(-c2cc(-c3c(O)c(OC)c4occc4c3OC)[nH]n2)cc1OC	i	i	i	i	31	i
CCC(C)C1CN(C(C)CN2CCCC2CN2C(N)=NCC2Cc2ccccc2)C(=N)N1CCc1ccc(Cl)c(Cl)c1 (stereo not given)	nt	100	nt	nt	nt	98
OC(Cn1cncn1)(Cn1cncn1)c1ccc(F)cc1F	i	i	i	i	179.1	i
CSc1ccc(C=Nn2c(COc3ccccc3)n[nH]c2=S)cc1	i	i	nt	nt	nt	i
COc1ccc(NS(=O)(=O)c2ccc(N3CCCC3=O)cc2)cn1	i	i	i	i	i	i
O=C(COC(=O)c1ccc([N+](=O)[O-])o1)Nc1ncc(Cl)cc1Cl	nt	nt	i	i	49	nt
Cc1cccc(C=CC(=O)c2ccc([N+](=O)[O-])o2)c1	nt	101	nt	nt	nt	100
CCN1CCOC(CC(=O)Nc2cccc([N+](=O)[O-])c2)C1=O (stereo not given)	i	i	i	i	nt	i
CCN1C(=O)C2C(c3ccc(C)cc3)N3C(=O)N(c4ccc(C(F)(F)F)cc4)C(=O)[C@@]3(CC)C2C1=O (stereo not given in full)	i	i	nt	nt	nt	i
O=C(c1cc2nc(-c3ccc(F)cc3)cc(C(F)(F)F)n2n1)N1CCCCC1c1cccnc1 (stereo not given)	i	i	i	i	i	+
O=C(N/N=C/c1cc(Cl)ccc1O)c1ccccc1Br	nt	nt	i	i	107.7	nt
CN=c1scc(-c2ccccc2F)n1/N=C/c1ccc(O)c(O)c1O	nt	nt	i	i	30.1	nt
CCN=C1Cn2c(nc3scc(-c4ccccc4)c3c2=O)CN1CC	i	i	i	17	i	i
SMILES	Mtb hypoxia inh	RN4220 kill	CCHF vOTU inh	BH1578 lux ind	PfHsp40 yeast	ugtP null kill
CC1(C)CC(=O)C2=C(C1)NC(Nc1nc3ccccc3o1)=NC2c1ccccn1 (stereo not given)	i	i	i	i	i	i
O=c1c2ccccc2oc2cc(-c3ccc4cc[nH]c4c3)ccc12	i	i	i	i	i	i
COc1ccccc1N(C)S(=O)(=O)c1ccc(Cl)c(C(=O)NNC(=O)c2ccccc2O)c1	i	i	i	i	218	i
O=C(COC(=O)C1CC1)Nc1ccc(Oc2ccccc2)cc1	i	i	i	i	i	i
Cc1ccc(C(=O)NC(C)CN2C3=NCC(Cc4ccccc4)N3CC2Cc2ccc(O)cc2)cc1Br (stereo not given)	i	i	nt	nt	nt	i
CCCCCCCCCCCCCCCC[N+](C)(C)C	i	100	i	i	?	100
Cc1ccc(C=NNC(=O)CNC(=O)c2ccc(C)c([N+](=O)[O-])c2)o1	i	i	nt	nt	nt	i
CCN1C(N(C)CCc2cccs2)=NC(c2ccccc2)C(C(=O)OC)=C1C (stereo not given)	i	i	nt	nt	nt	i
CCSc1nnc(NC(=O)c2nc(-c3ccccc3)n(-c3ccccc3)n2)s1	nt	i	i	i	125.7	i
O=C(Nc1ccc(N2CCOCC2)cc1)c1ccc([N+](=O)[O-])o1	nt	i	i	i	i	i
COP(=O)(C=Cc1ccccc1)C(O)c1ccc(F)cc1 (stereo not given)	i	i	nt	nt	nt	i
CCOc1ccc(S(=O)(=O)NC2CCCCCC2)cc1	i	i	i	i	i	i
Cn1c(NN=Cc2c[nH]c3ccccc23)nc2ccccc21	i	i	nt	nt	nt	i
O=c1c2ccccc2c(-c2cccc(C(F)(F)F)c2)nn1-c1ccccc1	i	i	i	i	i	i
Cc1ccccc1C=CC(=O)c1ccc([N+](=O)[O-])o1	i	i	nt	nt	nt	101
O=C(Nc1ccc(OCC(F)(F)C(F)F)c(C(F)(F)F)c1)c1ccccc1O	nt	111.6	i	i	i	100.1
Cc1ccc(C)c(Cn2c(O)c(N=NC(=S)Nc3ccccc3F)c3ccccc32)c1	i	i	i	80	i	i
COc1ccc(C(=O)NN=Cc2cc3ccccc3[nH]c2=O)cc1	i	i	nt	nt	nt	i
CC1Oc2ccccc2C=C1/C=N/Nc1ccc(C(=O)O)cc1 (stereo not given)	nt	nt	i	i	342	nt
CCC1=C2CCC3C(=O)N(CC)C(=O)C3C2[C@@]2(Cc3ccccc3)C(=NCc3ccccc3)OC(=O)N2C1=O (stereo not given in full)	i	i	nt	nt	nt	i
COc1ccc(CC(=O)NN=Cc2sccc2C)cc1	i	i	nt	nt	nt	i
NC(=O)CC(N)c1cn(C(CC(N)=O)C(=O)N2CCNCC2)nn1 (stereo not given)	i	i	nt	nt	nt	i
CCCCCCCCCCOC(=O)Cn1c(COc2ccc(OC)cc2)[n+](C)c2ccccc21	nt	nt	nt	i	383!	nt
CCCCCCCCCCCCCCCC[N+](C)(C)CC	i	100	i	i	i	100
O=C(OCc1ccccc1F)c1cc2ccccc2cc1O	i	i	i	i	i	87
SMILES	Mtb hypoxia inh	RN4220 kill	CCHF vOTU inh	BH1578 lux ind	PfHsp40 yeast	ugtP null kill
C/C(C=NNc1nncc(=O)[nH]1)=C\c1ccccc1	i	i	nt	nt	nt	i
Cc1ccc(C(=O)OCC(=O)NC2CCCC(C)C2C)cc1S(=O)(=O)N1CCCCC1 (stereo not given)	24.4	i	i	i	i	i
O=C(Nc1ccc2cn[nH]c2c1)c1c(Cl)cccc1Cl	i	i	i	i	i	i
C=CCC1c2cccc(C(=O)O)c2C(=O)N1c1cccc(C)c1 (stereo not given)	i	i	i	i	159	i
CCCNC(=O)c1onc(CSc2ccc(F)c(F)c2)c1C(=O)NCCC	i	i	i	nt	nt	i
Cc1cc(C)c(OCC(=O)Nc2nc(-c3ccccn3)cs2)c(C)c1	i	i	i	i	313.4	i
CCc1cccc(NC(=O)c2cnn(-c3ccccc3)c2C)c1	i	i	i	i	38	i
COc1ccc(OC)c(Nc2c3ccccc3nc3ccccc23)c1	nt	nt	i	i	i	nt
